# From PubChem BioAssay AID686978 (National Center for Advancing Translational Sciences (NCATS), 2013)
# Values joined by “and” are separate entries in the source; they are usually repeats but may differ in a detail not shown here. Identical values can stand only once. Hit rate of the full screen: of about 420,000 compounds, about 64,000 (15%) were called active. Inconclusive results (about 27%) are left out. Calls come from the whole dose curve; as a rule, active = well fitted inhibition curve with a large enough effect; inconclusive = small, poorly fitted or top-dose-only effect; inactive = flat fitted curve, though single readings scatter. A selection follows. Entries that show only a call come without a potency.
# Assay: qHTS for Inhibitors of human tyrosyl-DNA phosphodiesterase 1 (TDP1): qHTS in cells in absence of CPT; note: nearly all actives have a fitted effect of over 55% in size
# Conditions: DT40 Tdp1-/- hTDP1 cells, no CPT, ATP luminescence, 48 h; activity change, negative = growth inhibition: at 46.2 µM (top of the series)
# In short: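 A cellular qHTS used chicken DT40 cells lacking endogenous Tdp1 but carrying stably transfected human TDP1. Compounds were applied without camptothecin, and cell growth kinetics were judged by ATP-dependent luminescence after ≥48 hr.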
# Potency is the fitted concentration of half-maximal effect.
row,Structure (SMILES),Potency
1,Cn1nc(C(=O)OCC(=O)N(Cc2ccccc2)C(C)(C)C)c2ccccc2c1=O,inactive
2,COc1ccc(C(=O)NCCn2nc(C)cc2C)cc1OC1CCN(C(C)=O)CC1,inactive
3,O=[N+]([O-])c1ccc(C=NN=Cc2ccc([N+](=O)[O-])cc2)cc1,inactive
4,COc1cc(NC(=O)CN2CCN(S(=O)(=O)c3ccc(Br)cc3)CC2)cc(OC)c1,inactive
5,COCCn1c(=O)c(-c2ccc(OC)cc2)nc2cnc(Oc3cccc(Cl)c3)nc21,inactive
6,CCCCCCn1c(=O)n2n(c1=O)C[C@]1(OC(=O)NCc3ccc(OC)c(OC)c3)CN(S(=O)(=O)c3ccc(C)cc3)C[C@]1(O)C2,20.6 µM (active)
7,Cc1ccc(-c2csc(C(C#N)=C(O)CN3CCN(C(=O)c4ccco4)CC3)n2)cc1,inactive
8,CC(C)(C)N1C(=O)[C@H]2[C@@H](c3ccc(Br)cc3)N3C(=O)N(c4cccc(Cl)c4)C(=O)[C@@]3(C)[C@H]2C1=O,inactive
9,CCOc1ccc(CN2CCN(Cc3c[nH]c4ccccc34)CC2)cc1,5.8 µM (active)
10,COc1ccc(/C=C2\SC(=S)N(CCCC(=O)NC3CCCC3)C2=O)cc1OC,16.4 µM (active)
11,Cc1cc(C)n(S(=O)(=O)c2cccc([N+](=O)[O-])c2)n1,inactive
12,N#C/C(=C\c1ccccc1)c1n[nH]c(Cn2cncn2)n1,inactive
13,O=C(CN1C(=O)NC2(CCCCC2)C1=O)N1CCN(C(=O)c2cccs2)CC1,inactive
14,CCOC(=O)C1(CCOC)CCN(Cc2ccc(C(=O)OC)cc2)CC1,inactive
15,O=C1/C(=C\c2ccc(O)cc2)CCC1CNc1ccc(Cl)cc1 (stereo not given),3.26 µM (active)
16,Cc1cc(C)c(NC(=O)C[N+](C)(C)CC(O)COc2cccc3ccccc23)c(C)c1 (stereo not given),18.4 µM (active)
17,CCCCOP(=O)(c1ccc(N(C)C)cc1)C(O)c1cc(OC)ccc1OC (stereo not given),inactive
18,O=C(CCCOc1ccc(Cl)cc1Cl)NNC(=O)C1CCC1,inactive

row,Structure (SMILES),Potency
1,O=C(N/N=C/c1ccsc1)c1cc(O)cc(O)c1,inactive
2,Cc1ccc(-c2nn(CCC(=O)Nc3ccc(Cl)c(Cl)c3)c(=O)c3ccccc23)cc1,23.1 µM (active)
3,N#C/C(=C(/O)COc1cccc2ccccc12)c1nc2ccccc2[nH]1,inactive
4,Cc1nonc1OCCn1nnnc1N,inactive
5,Cc1ccc(NC(=O)C2CCCN2S(=O)(=O)c2cccc3cccnc23)c(C)c1 (stereo not given),18.4 µM (active) and 16.4 µM (active)
6,CCC(=O)c1ccc(OCC(O)CN2CC(C)OC(C)C2)cc1 (stereo not given),inactive
7,COc1cc(C2C(C(=O)Nc3ccccc3OC)=C(C)Nc3ncnn32)ccc1O (stereo not given),inactive
8,CCSCc1nc(N)nc(NCCc2ccccc2)n1,inactive
9,CC(C)Oc1ccc(Oc2ccc(C(F)(F)F)cn2)cc1,inactive
10,FC(F)(F)c1ccc(-n2cn[nH]c2=S)cc1,inactive
11,CCOC(=O)CNC(=O)c1nn(-c2cccc(OC)c2)c(=O)c2ccccc12,inactive
12,O=c1cc(CO)oc(CN2CCC(Cc3ccccc3)CC2)c1O,inactive
13,CC1(C(=O)NCc2ccc(F)c(F)c2)Cc2c(-c3ccc4c(c3)OCO4)ccnc2O1 (stereo not given),2.91 µM (active)
14,CC(=O)NC(Cc1c[nH]c2ccccc12)C(=O)O (stereo not given),inactive
15,CCOC(=O)c1c(C)nn(-c2ncccc2NC(=O)CCC(=O)O)c1C,inactive
16,Cc1ccc(OCC(=O)Nc2ccccc2C(=O)NC2CC2)cc1C,inactive
17,COc1ccccc1NC(=S)NC(=O)C(C)C,inactive
